Giardia FBPA inh: blocks Giardia fructose-bisphosphate aldolase activity; 290,000 compounds, 0.71% hits; purified Giardia FBPA; Potency, µM (highest dose often 59.6 µM), for the others: at the top dose activity, negative = inhibition, actives largely listed as inhibitors; A8B2U2; AID 2451; also: potency is read from the fitted curve at half-maximal effect; % is scaled to controls: 0 for no effect and ±100 for the full control effect; nearly all actives have a fitted effect of over 55% in size
Target sequence (A8B2U2 whole entry, looked up): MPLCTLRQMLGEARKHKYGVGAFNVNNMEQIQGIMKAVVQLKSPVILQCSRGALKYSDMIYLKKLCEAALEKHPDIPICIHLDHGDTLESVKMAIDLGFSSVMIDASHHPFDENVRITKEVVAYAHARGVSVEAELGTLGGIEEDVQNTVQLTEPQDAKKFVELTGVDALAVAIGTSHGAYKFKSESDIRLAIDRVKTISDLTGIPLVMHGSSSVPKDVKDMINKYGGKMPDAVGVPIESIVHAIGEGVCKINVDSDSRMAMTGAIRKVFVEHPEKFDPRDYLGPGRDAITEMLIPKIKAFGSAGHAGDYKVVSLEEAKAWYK
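Giardia FBPA (40 nM reagent) was preincubated 10 min at RT with compound (up to 57.5 uM final), then substrate plus GAPDH/TPI/NAD/arsenate coupling system with diaphorase/resazurin was added; resorufin fluorescence (525/598 nm) was read after 20 min.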
LmPK inh: LmPK (Leishmania mexicana) enzyme inhibition; Q27686; purified LmPK, Kinase-Glo ATP luminescence, 1 h; Potency, µM (highest dose often 57.5 µM), for inactives: at the top dose activity change, negative = inhibition, hits mostly inhibitors; 290,000 compounds, 0.37% hits; AID 1721; also: potency is read from the fitted curve at half-maximal effect; % is scaled to controls: 0 for no effect and ±100 for the full control effect
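Screened at intermediate enzyme activity to detect both inhibitors and activators: LmPK at 0.1 nM, with a 0.5 nM enzyme column as activation reference. PEP 0.5 mM, ADP 0.1 mM; ATP detected by luminescence after 1 h.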
Shiga inhibitor: Shiga toxin inhibition; Vero cells, Shiga toxin protein synthesis inhibition reporter; inhibition, % at 38.7 µM; 290,000 compounds, 9.2% hits; AID 2315; in the data active = inhibition mostly above about 28%, no sharp cut-off; inactive = mostly below about 43%; also: 0% is about no effect
Sm TGR block: inhibitors of Schistosoma mansoni thioredoxin glutathione reductase. Q962Y6. purified TGR, DTNB reduction, TNB absorbance 405 nm. Potency, µM (highest dose often 114 µM), for inactives: at the top dose activity change, negative = inhibition, hits mostly inhibitors. 360,000 compounds, 3% hits; also: potency is read from the fitted curve at half-maximal effect; % is scaled to controls: 0 for no effect and ±100 for the full control effect; nearly all actives have a fitted effect of over 60% in size
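TGR 20 nM + NADPH 100 uM (dispensed conc.), cpd preinc 15 min RT; start with NADPH (500 uM addition) then DTNB (15 mM addition). Kinetic TNB absorbance, 405 nm filter. Four-parameter Hill fit across titration.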
Cycloheximide cs: counter-screen hit for Shiga toxin inhibitors, cycloheximide | 300,000 compounds, 12% hits | cell reporter, cycloheximide protein synthesis inhibition counterscreen | AID 2314 | max response, %; in the data active = max response mostly above about 13%, no sharp cut-off; inactive = mostly below about 14%; also: read at 38.3 µM for the half of the compounds with a filed dose; 0% is about no effect
Tb PYK inh: inhibitors of Trypanosoma brucei pyruvate kinase. Q57TT1. TbPYK enzyme, Kinase-Glo Plus ATP luminescence, 45 min. Potency, µM (titrated, usually from 76.8 µM), for inactives: top-dose activity, negative = inhibition, actives largely listed as inhibitors. 410,000 compounds, 0.12% hits. AID 624173; also: potency is read from the fitted curve at half-maximal effect; % is scaled to controls: 0 for no effect and ±100 for the full control effect; nearly all actives have a fitted effect of over 50% in size
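Quantitative HTS: titrated library compounds versus trypanosomal pyruvate kinase in TEA buffer (pH 7.2) containing KCl, MgCl2, BSA and Tween-20. Reactions were initiated with ADP, 130 uM final. Kinase-Glo Plus luminescence was read after 45 min at RT.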
Numbers without * were called inactive; ? = inconclusive; . = no result given. Shown is part of a subset that was picked to be rich in hits. Unless noted, calls follow the shape of the dose curve; as a rule, active = well fitted curve in the direction sought with a large enough effect; inconclusive = small, poorly fitted or top-dose-only effect, or another doubt; inactive = no such curve, though single readings can be large; an effect the other way counts as inactive or inconclusive.

SMILES	Giardia FBPA inh	LmPK inh	Shiga inhibitor	Sm TGR block	Cycloheximide cs	Tb PYK inh
O=C(NC12CC3CC(CC(C3)C1)C2)c1cccc(OC(F)F)c1	9%	-5%	72*	-5%	42*	0%
CC1CCCN(C(=O)CNC(=O)c2ccco2)C1 (configuration not stated)	.	-5%	53*	0%	33*	4%
O=C(CSc1n[nH]c(=O)[nH]c1=O)Nc1cccc(S(=O)(=O)N2CCOCC2)c1	7%	-1%	3	-11%	-3	0%
COc1ccccc1N1CCN(c2ncnc3c2oc2ccccc23)CC1	-1%	-2%	27	-23%	8.6*	-2%
O=C(NCc1ccncc1)c1ccc(S(=O)(=O)Nc2ccccc2)cc1	.	.	.	1%	.	-2%
O=C(OCc1nnc(-c2ccccc2)o1)C1=COCCO1	5%	-4%	25	16%	22*	2%
CC(c1ccco1)N(C(=O)c1ccc(C(F)(F)F)cc1)c1ccccn1 (configuration not stated)	0%	1%	23	-34%	18	-3%
CCOC(=O)c1sc(-c2ccccc2)cc1N	-11%	0%	116*	4%	59*	9%
CC1(C)CC(=O)C=C(OC(=O)c2ccc(Cl)cc2)C1	0%	-1%	14	14µM*	10	9%
CN1CCc2nc(NC(=O)COc3ccc4ccccc4c3)sc2C1	-5%	3%	24	?	6	-10%
CCn1c(C(=O)N2CCC(C(=O)NCCc3ccc(C)cc3)CC2)cc2sccc21	.	.	.	7%	.	-9%
Fc1ccccc1OCCCCCCN1CCCC1	-10%	4%	42	-22%	17*	0%
CC(=O)c1sc2nsc(SCCN3CCOCC3)c2c1N	?	23%	28*	-1%	22	-27%
NS(=O)(=O)c1ccc(NC(=O)CSc2nc3c(c(=O)[nH]2)CCCC3)cc1	8%	-3%	-5	10%	-5	-20%
CCOC(=O)N/N=C\C=C\c1ccc2c(c1)OCO2	0%	-7%	58	-14%	35*	-7%
N#CCSc1ccccc1NC(=O)COC(=O)CCNC(=O)c1ccc([N+](=O)[O-])cc1	.	.	.	0%	.	0%
CCOC(=O)c1cccc(NC(=O)c2ccc3c(c2)OCO3)c1	-1%	-4%	33*	0%	21*	-5%
COCCCN(C(=O)c1cc(-c2ccco2)nc2ccccc12)c1c(N)n(Cc2ccccc2)c(=O)[nH]c1=O	.	.	.	16µM*	.	-5%
C=C(C)CSc1cc(C)c(C#N)c2nc3ccccc3n12	?	-5%	10	3.2µM*	0	?
COc1ccc(C(C)=O)cc1Cn1c(C)c(C(=O)NCc2cccc(C)c2)sc1=O	.	.	.	.	.	1%
COCCN(C(=O)COC(=O)Cc1coc2cc3c(cc12)CCC3)c1c(N)n(Cc2ccccc2)c(=O)[nH]c1=O	.	.	.	5%	.	-2%
COc1ccc(O)c(C(=O)c2cnn(-c3ccccn3)c2)c1	-1%	-3%	63*	6%	33*	0%
Cc1ccc(NC(=O)c2ccc(COc3ccc4c(c3)CCC4)cc2)c(C)c1	2%	3%	25	-6%	17*	0%
COc1ccc(-c2cc3ccc(O)cc3oc2=O)cc1OC	14%	-25%	68*	-5%	32*	-4%
CCOC(=O)C1=C(C)NC2=C(C(=O)CCC2)C1c1ccc(O)c(OCC)c1 (configuration not stated)	-23%	-1%	11	-8%	9	-12%
SMILES	Giardia FBPA inh	LmPK inh	Shiga inhibitor	Sm TGR block	Cycloheximide cs	Tb PYK inh
O=C(O)c1cc(N/N=C/C(Cl)=C/c2ccccc2)ccc1Cl	4%	4%	183*	35µM*	68*	-5%
CC1(O)c2ccccc2C(=O)N1CCc1ccccc1F (configuration not stated)	-18%	-2%	66*	1%	43*	4%
Cc1ccccc1OCC(=O)NC1CCCCCCC1	-2%	6%	59*	1%	12	0%
Cc1ccc(-c2onc(C)c2C)cc1S(=O)(=O)N1CCC(C)CC1	.	.	.	-2%	.	-12%
Cc1nn(-c2ccccc2)c2[nH]c(=O)c(CNc3ccc4c(c3)OCCO4)cc12	-20%	4%	113*	0%	42*	3%
CCOC(=O)N1CCc2c(sc3c2c(=O)n(-c2ccc(CC)cc2)c(=O)n3Cc2cc(C)ccc2C)C1	.	.	.	?	.	1%
COc1ccc(N2C(=O)CSC2c2ccc3c(c2)OCO3)cc1 (configuration not stated)	9%	0%	-15	-10%	-2	-5%
Cc1cc(OCC(=O)N(C)C2CCCCC2)ccc1Cl	4%	-1%	55	8%	25*	-4%
Cc1ccc(S(=O)(=O)N2CCN(c3nc(-c4ccc(F)cc4)nc4cc(Cl)ccc34)CC2)cc1	.	.	-5	.	2	.
N#Cc1cccc(-c2csc(C(O)(c3ccccc3)C(F)(F)F)n2)c1 (configuration not stated)	.	.	.	.	.	0%
O=C(O)c1cccc(NCc2cccnc2)c1	1%	-5%	17	2%	0	-1%
S=C(NN=C(C1CC1)C1CC1)Nc1ccccc1	-25%	3%	43*	-6%	34*	-6%
CCOc1ccccc1-n1cc2c(c1-c1ccc(OC)cc1)c(=O)n(C)c(=O)n2C	.	.	.	10%	.	-4%
O=C(Cc1ccccc1)Nc1nnc(-c2ccco2)s1	-2%	-3%	135*	?	34*	0%
O=C(Sc1ccccc1)c1cccc(Cn2cc(C(F)(F)F)ccc2=O)c1	-4%	1%	-4	22µM*	2	0%
COC(=O)[C@]12CCCCC=C1N(Cc1cccc3ccccc13)C(=O)[C@H](CC(=O)NCc1ccc(OC)c(OC)c1)C2	.	.	.	.	.	5%
COc1cc(CNC(=O)C2CCCCN2S(=O)(=O)c2ccc(F)cc2)cc(OC)c1OC (configuration not stated)	.	.	.	-1%	.	-4%
O=C(NCCc1ccc(Cl)cc1)c1cccs1	-7%	2%	134*	-3%	42*	6%
CC1CCC(N2CC(=O)N(C3CCCCC3)C(c3ccc(F)cc3)C2=O)CC1 (configuration not stated)	.	.	.	20%	.	-1%
NC(=O)c1cccc(-c2ccnc3c2CC(C(=O)NCc2cccc(Cl)c2)O3)c1 (configuration not stated)	.	.	.	.	.	1%
Cc1oc(-c2ccccc2F)nc1CS(=O)CC(=O)N1CCC2(CC1)OCCO2 (configuration not stated)	.	-1%	-16	28µM*	-2	.
COc1ccc(-c2cc(C(=O)N3CCN(c4ncccn4)CC3)c3ccccc3n2)cc1OC	.	.	.	-10%	.	0%
CCN1C[C@@H]2[C@@H]3C(=O)N(C)C(=O)[C@@H]3[C@](Cc3ccccc3)(C1=O)N2C(=O)c1ccc(C(C)(C)C)cc1	.	.	.	.	.	-2%
Cc1cc(N2CCCCC2)nc2ccc(NC(=O)/C=C/c3ccc(OCCC(C)C)cc3)cc12	.	.	.	0%	.	2%
Cc1nnc(SCC2=C(C(=O)O)N3C(=O)C(NC(=O)COc4ccccc4)C3SC2)s1 (configuration not stated)	.	.	.	7.9µM*	.	-16%

Source: PubChem (National Center for Advancing Translational Sciences (NCATS))
